Rows were chosen to be rich in hits. Some 7.2% of all compounds tested hit in one or more screens of this group.
Efflux pump mplx: inhibitors of Candida efflux pumps in yeast, primary screen, S. cerevisiae, Nile Red, multiplex | S. cerevisiae Candida pump triplex | inhibition, % at 10 µM | 0.44% of 330,000 active | AID 485275, 2010;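 active = plate passing quality check with inhibition over a set limit, or well fluorescence over plate mean plus 4 SD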;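 note: Nile Red retained in pooled yeast measured as flow cytometry median fluorescence; 0% = buffer negative control and 100% = Enniatin B positive control; higher means more Nile Red kept so more efflux inhibition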
ALR inh: inhibitors of human ALR sulfhydryl oxidase, primary screen, biochemical, H2O2 detection, HRP-luminol luminescence, single point | purified ALR, DTT oxidation | 3.8% of 290,000 active | inhibition, % (test concentration not listed) | FAD-linked sulfhydryl oxidase ALR (Homo sapiens), P55789 | AID 485317, 2010;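 active = mean replicate inhibition above about 79%, with every replicate also reaching it, limit read from the data; inconclusive = only one of the two criteria met; inactive = mean below limit and not every replicate reaching it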
Target sequence (P55789 whole entry, looked up): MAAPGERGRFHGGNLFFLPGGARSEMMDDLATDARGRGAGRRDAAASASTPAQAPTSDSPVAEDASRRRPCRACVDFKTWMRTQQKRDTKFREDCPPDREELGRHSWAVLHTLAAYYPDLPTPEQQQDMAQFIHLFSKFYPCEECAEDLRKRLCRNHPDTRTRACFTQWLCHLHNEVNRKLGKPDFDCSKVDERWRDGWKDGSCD
SUMO Mot1 rescue: yeast Mot1-301 growth rescue at high temperature, primary screen, SUMOylation pathway inhibitor project, S. cerevisiae, ATP luminescence, 38.5C; S. cerevisiae Mot1-301 growth rescue; percent above DMSO median, 100 means doubled; growth rescue, % at 18.8 µM; 1% of 320,000 active;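 active = every valid replicate shows activation above 250% relative to neutral control wells; inactive = the rest, any valid replicate at or below 250%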;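 note: OY570 slx delta 5 strain wells were the positive control but not used for scaling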
VLA-4 inh: inhibition in human VLA-4 binding assay, primary screen, VLA-4 allosteric modulator project, MLPCN library, flow cytometry, VLA-4 expressing cells | Integrin alpha-4 (Homo sapiens), P13612 | ligand binding flow cytometry | inhibition, % (about 7 µM as worked out from the volumes in the protocol) | 0.2% of 330,000 active | AID 2557, 2010; in the data active = inhibition above about 50%
AHR activator: AHR activators, primary screen, cell-based, luminescence, luciferase reporter, human; AID 2796, 2010; activation, % at 5 µM; 2.5% of 320,000 active; Aryl hydrocarbon receptor (Homo sapiens), P35869; AHR-responsive luciferase reporter cells; in the data active = activation above about 47%;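 note: 0% = vehicle wells and 100% = reference agonist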
Bfl-1 A1 inh: caspase 3/7 activation in MEF A1-2A-BIM cells, primary screen, A1 inhibitor project, cell-based, luminescence, HTS. Caspase-Glo 3/7 luminescence, 3 h; percent of clofoctol response, vehicle zero. caspase activation, % (concentration not given with the values). 0.066% of 330,000 active. AID 2462, 2010;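 active = over half of replicate activation scores above 10%, or exactly half above 10 with the replicate mean above 10; inconclusive = replicate mean below 10 yet half the replicates above 10; inactive = over half of replicates below 10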
* = called active by the depositor; ? = inconclusive; · = no result shown.

SMILES	Efflux pump mplx	ALR inh	SUMO Mot1 rescue	VLA-4 inh	AHR activator	Bfl-1 A1 inh
COc1cccc(COCC(O)CN2CCC(C(N)=O)CC2)c1 (stereo not given)	0	-9	12	21	-3	0
CCOc1ccc2nc(NC3=NC(C)(C)C=C(C)N3)nc(C)c2c1	0	-7	4	3	41	0
Cc1ccc(-c2nnc(-c3ccccc3)c(N3CCOCC3)n2)cc1	0	0	-5	36	3	0
CCc1c(C)nc(SCC(=O)NNC(=O)Cc2ccc(OC)cc2)[nH]c1=O	0	0	2	20	0	0
c1ccc(-c2csc(Nc3ccc4c(c3)OCCO4)n2)cc1	0	1	1	4	61*	-8
C/C(CC(=O)Nc1ccc(N(C)C)cc1)=N\NC(=O)c1ccc([N+](=O)[O-])cc1Cl	0	100*	1	1	9	1
O=C(NCc1ccccc1Br)c1ccncc1	0	2	5	-7	12	0
Cc1ccc(C(=O)/C=C/C(=O)O)cc1	0	98*	80	-4	13	0
O=c1c2oc3ccccc3c2[nH]c(=S)n1-c1ccc(F)cc1	0	60	-14	-6	57*	-2
Cn1c(NCCN(CCO)CCCc2ccc([N+](=O)[O-])cc2)cc(=O)n(C)c1=O	0	2	9	38	-1	0
C/C(=N\NC(=O)CCc1ccc(S(=O)(=O)N2CCOCC2)cc1)c1ccccc1Cl	0	98*	-19	-1	2	-1
CCc1ccccc1Nc1nc(N)nc(CSCC(=O)c2cc(C)n(C)c2C)n1	0	98*	-15	8	4	0
CCOc1ccc(NC(=S)NCCCn2ccnc2)cc1	0	9	-10	4	1	0
O=C1NC(=S)N/C1=C/c1cccc([N+](=O)[O-])c1	0	1	77	3	1	0
Cc1noc(C(=O)Nc2sc3c(c2C#N)CCC3)c1Cl	0	8	8	25	47*	-2
Nc1nc(-c2ccc(Cl)cc2Cl)cn1N	0	7	67	4	65*	-2
O=C(O)CCn1cc(/C=C/C(=O)c2ccc(Cl)cc2)c(-c2ccc(Br)cc2)n1	0	98*	-4	-13	0	0
O=C(CSc1c(Cl)cccc1Cl)NC1CCCc2ccccc21 (stereo not given)	0	·	349*	3	0	0
NC(=O)c1c(NC(=O)c2ccccc2Cl)sc2c1CCC2	0	91*	10	12	35	-1
COc1ccc(CCn2c(S)nc3ccccc3c2=O)cc1	0	·	-17	5	68*	0
O=C(O)COc1ccc(/C=N/n2c(COc3ccccc3)nc3ccccc3c2=O)cc1	0	3	290	-25	6	-1
CC(Oc1ccc(Cl)cc1Cl)C(=O)Nc1ccc(O)cc1 (stereo not given)	0	98*	7	10	-1	-1
CCS(=O)(=O)N1CCN(CC2CC3C=CC2C3)CC1 (stereo not given)	0	-5	349*	3	2	0
CCOc1ccc(NC(=O)CCC(=O)NNC(=O)Nc2cccc(Cl)c2)cc1	0	·	16	45	3	?
Cc1cccc(C2(c3cccc(C)c3)CC2C(=O)Nc2ccc([N+](=O)[O-])cc2O)c1 (stereo not given)	0	-7	0	37	77*	-1
SMILES	Efflux pump mplx	ALR inh	SUMO Mot1 rescue	VLA-4 inh	AHR activator	Bfl-1 A1 inh
c1cc(C(c2nnnn2C2CCCC2)N2CCOCC2)ccn1 (stereo not given)	0	-25	-29	11	-1	0
CCCCn1c(-c2ccccc2)cnc1SCC(=O)NCCc1ccc(OC)c(OC)c1	0	-20	-11	-1	2	0
CC(=Nc1ccccc1O)c1sc2ccccc2c1O	0	92*	-11	-14	13	-2
COc1cc(/C=C2\SC(=S)N(c3cccnc3)C2=O)ccc1O	0	-1	3	-16	8	-2
COc1ccccc1OCC(=O)N/N=C/c1c(O)ccc2ccccc12	0	-6	15	3	51*	0
COc1ccc(N2CCN(CC(O)COc3ccc(C)cc3C)CC2)cc1 (stereo not given)	0	79*	393	12	2	0
Nc1ccc(N=Nc2ccccc2O)c(N)c1	0	83*	13	6	72*	-2
CCNC(=S)N(CCCO)Cc1cc2cc3c(cc2[nH]c1=O)OCCO3	0	5	16	17	22	0
CC(C)[C@H](NC(=O)c1nn(Cc2ccccc2)c(=O)c2ccccc12)C(=O)O	0	-2	-27	8	0	0
O=C(Nc1ccccc1)NC1CCN(Cc2ccccc2)CC1	0	-15	-2	0	3	0
Cc1ccc(NC(=S)c2nc3ccccc3[nH]2)cc1	0	3	-7	8	26	-6
CCn1c(-c2cc(Cl)ccc2OC)n[nH]c1=S	0	92*	37	1	-3	-1
CCCc1cc(C(=O)N2CCCC(Nc3ccc(C)c(C)c3)C2)n(C)n1 (stereo not given)	0	98*	-5	-13	11	1
CCCc1nnc2c(N(C)S(=O)(=O)c3ccc(C)cc3)nc3ccccc3n12	0	-4	-10	2	18	0
CCN(CC(=O)NCc1cccs1)S(=O)(=O)c1ccc(F)cc1	0	-4	20	1	0	2
Cc1ccc(-c2nc3cnccn3c2Nc2ccccc2)o1	0	98*	4	-4	5	-1
O=S(=O)(c1ccccc1)c1cc(O)ccc1O	0	98*	·	-10	2	-1
COC(=O)C1=C(NC(=O)c2ccccc2[N+](=O)[O-])CCS1	0	-4	-4	11	3	0
O=C(NC(=S)NC1CCCCC1)c1ccc(F)cc1	0	5	-4	-21	6	-1
